From article PMC8384837, “Expanding the binding specificity for RNA recognition by a PUF domain”

What was measured:
Assay in all cases: yeast three-hybrid, YBZ-1, SC-Leu-His + 0.5 mM 3-AT, 4 days
Conditions in all cases: tags: N-Gal4 AD-HA kept; label: inside an RPR1-promoter hybrid RNA with tandem MS2 sites; ssRNA
[1] = biological target: PUM1 PUF domain R5-RHN (Homo sapiens, UniProt Q14671 828-1176, C1007R;R1008H;Q1011N)
How it was run: (§1)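 Pumilio-1 PUF domain libraries, randomized (NNK) at the three base-contacting residues of each repeat, were co-expressed with matching RNA elements from a centromeric plasmid in strain YBZ-1 (LexA–MS2 coat fusion, HIS3 reporter). Transformants were plated on SC-Leu (input) and SC-Leu-His + 0.5 mM 3-AT (selection) for four days, and repeat regions were PCR-amplified and Illumina-sequenced. The interaction score is the log2 change in variant frequency from input to selection, with pseudocount 1 where absent.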

[2] = biological target: T1, PUM1 PUF domain R6-QRS (Homo sapiens, UniProt Q14671 828-1176, N1043Q;Y1044R;Q1047S)
T1 sequence: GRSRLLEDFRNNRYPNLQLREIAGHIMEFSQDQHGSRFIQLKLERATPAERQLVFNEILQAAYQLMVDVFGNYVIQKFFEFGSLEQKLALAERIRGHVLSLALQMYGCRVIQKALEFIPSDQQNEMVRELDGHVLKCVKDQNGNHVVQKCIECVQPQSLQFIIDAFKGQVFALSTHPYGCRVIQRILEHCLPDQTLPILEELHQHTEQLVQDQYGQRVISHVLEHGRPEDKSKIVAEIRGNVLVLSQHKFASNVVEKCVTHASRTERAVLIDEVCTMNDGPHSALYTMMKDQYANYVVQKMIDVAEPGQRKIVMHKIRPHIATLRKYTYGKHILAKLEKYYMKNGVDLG
How it was run: as §1

[3] = biological target: PUM1 PUF domain R4-WSG (Homo sapiens, UniProt Q14671 828-1176, N971W;H972S;Q975G)
How it was run: as §1

[4] = biological target: PUM1 PUF domain R3-IFT (Homo sapiens, UniProt Q14671 828-1176, C935I;R936F;Q939T)
How it was run: as §1

[5] = biological target: PUM1 PUF domain R5-KYS (Homo sapiens, UniProt Q14671 828-1176, C1007K;R1008Y;Q1011S)
How it was run: as §1

[6] = biological target: PUM1 PUF domain R8-EWK (Homo sapiens, UniProt Q14671 828-1176, N1122E;Y1123W;Q1126K)
How it was run: as §1

[7] = biological target: PUM1 PUF domain R5-RRD (Homo sapiens, UniProt Q14671 828-1176, C1007R;Q1011D)
How it was run: as §1

[8] = biological target: PUM1 PUF domain R7-TIV (Homo sapiens, UniProt Q14671 828-1176, S1079T;N1080I;E1083V)
How it was run: as §1

[9] = biological target: PUM1 PUF domain R1-QTR (Homo sapiens, UniProt Q14671 828-1176, S863Q;R864T;Q867R)
How it was run: as §1

[10] = biological target: PUM1 PUF domain R3-RCS (Homo sapiens, UniProt Q14671 828-1176, C935R;R936C;Q939S)
How it was run: as §1

With “GGCUAGAACUAGUGGAUCCCCCGGCGCCCGGCGGCUCGAGCCCGGGUAAGUGUGAAUAGUCUGCAUGCCGCCGGGCGCCAUGCCUGCAGGUCGACUCUAGAAAACAUG” the binding signal [1] was 4.79 log2 enrichment (interaction score).

For “GGCUAGAACUAGUGGAUCCCCCGGCGCCCGGCGGCUCGAGCCCGGGUAAGUGUAAAUAGUCUGCAUGCCGCCGGGCGCCAUGCCUGCAGGUCGACUCUAGAAAACAUG”, the binding signal [2] was 4.63 log2 enrichment (interaction score), the binding signal [3] was 1.85 log2 enrichment (interaction score) and the binding signal [4] was 4.66 log2 enrichment (interaction score). For the same sequence, the binding signal [5] was 2.35 log2 enrichment (interaction score), the binding signal [6] was 3.5 log2 enrichment (interaction score) and the binding signal [7] was 2.72 log2 enrichment (interaction score).

“GGCUAGAACUAGUGGAUCCCCCGGCGCCCGGCGGCUCGAGCCCGGGUAAGUGUAUAUAGUCUGCAUGCCGCCGGGCGCCAUGCCUGCAGGUCGACUCUAGAAAACAUG” was tested, and the binding signal [3] was 3.48 log2 enrichment (interaction score).

With “GGCUAGAACUAGUGGAUCCCCCGGCGCCCGGCGGCUCGAGCCCGGGUAAGUGUCAAUAGUCUGCAUGCCGCCGGGCGCCAUGCCUGCAGGUCGACUCUAGAAAACAUG” the binding signal [5] was 3.71 log2 enrichment (interaction score) and the binding signal [7] was 5.76 log2 enrichment (interaction score).

With “GGCUAGAACUAGUGGAUCCCCCGGCGCCCGGCGGCUCGAGCCCGGGUAAGUUUAAAUAGUCUGCAUGCCGCCGGGCGCCAUGCCUGCAGGUCGACUCUAGAAAACAUG” the binding signal [8] was 2.5 log2 enrichment (interaction score).

In the case of “GGCUAGAACUAGUGGAUCCCCCGGCGCCCGGCGGCUCGAGCCCGGGUAAGUGUAAAUCGUCUGCAUGCCGCCGGGCGCCAUGCCUGCAGGUCGACUCUAGAAAACAUG”, the binding signal [9] is reported as 2.41 log2 enrichment (interaction score).

With “GGCUAGAACUAGUGGAUCCCCCGGCGCCCGGCGGCUCGAGCCCGGGUAAGUGUUAAUAGUCUGCAUGCCGCCGGGCGCCAUGCCUGCAGGUCGACUCUAGAAAACAUG” the binding signal [7] was 5.74 log2 enrichment (interaction score).

For “GGCUAGAACUAGUGGAUCCCCCGGCGCCCGGCGGCUCGAGCCCGGGUAAGUGUAAGUAGUCUGCAUGCCGCCGGGCGCCAUGCCUGCAGGUCGACUCUAGAAAACAUG”, the binding signal [10] was 4.81 log2 enrichment (interaction score).

“GGCUAGAACUAGUGGAUCCCCCGGCGCCCGGCGGCUCGAGCCCGGGUAAGUGUACAUAGUCUGCAUGCCGCCGGGCGCCAUGCCUGCAGGUCGACUCUAGAAAACAUG” was tested, and the binding signal [3] was 2.7 log2 enrichment (interaction score).
